Measurements as given in PubChem BioAssay (NCI).
The panel holds about 83,000 compounds, 20% with a hit somewhere; the sample as a whole holds those more often.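 A percent growth of 40 corresponds to 60% growth inhibition; 0 means no net growth; -100 means all cells died. Active threshold: below 10.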 Unmarked numbers belong to inactive results. Active and inactive are the calls of the source.

Columns and labels:
Test in all cases: NCI-60 one-dose screen, 48 h (100 = growth as untreated, 0 = no growth, -100 = all killed)
HT29 colon = details: 10 µM unless noted
SNB-75 CNS = details: 10 µM unless noted
SNB-19 CNS = details: 10 µM unless noted
U251 CNS = details: 10 µM unless noted
PC-3 prostate = details: 10 µM unless noted
SK-MEL-5 melanoma = details: 10 µM unless noted
UACC-62 melanoma = details: 10 µM unless noted
LOX IMVI melanoma = details: 10 µM unless noted
SK-MEL-28 melanoma = details: 10 µM
SN12C renal = details: 10 µM unless noted
UO-31 renal = details: 10 µM unless noted
TK-10 renal = details: 10 µM unless noted
ACHN renal = details: 10 µM unless noted
CAKI-1 renal = details: 10 µM unless noted
A498 renal = details: 10 µM unless noted
CCRF-CEM leukemia = details: 10 µM unless noted
MOLT-4 leukemia = details: 10 µM unless noted
SR leukemia = details: 10 µM unless noted
SK-MEL-2 melanoma = details: 10 µM unless noted
EKVX NSCLC = details: 10 µM unless noted

Row | SMILES | growth (HT29 colon) | growth (SNB-75 CNS) | growth (SNB-19 CNS) | growth (U251 CNS) | growth (PC-3 prostate) | growth (SK-MEL-5 melanoma) | growth (UACC-62 melanoma) | growth (LOX IMVI melanoma) | growth (SK-MEL-28 melanoma) | growth (SN12C renal) | growth (UO-31 renal) | growth (TK-10 renal) | growth (ACHN renal) | growth (CAKI-1 renal) | growth (A498 renal) | growth (CCRF-CEM leukemia) | growth (MOLT-4 leukemia) | growth (SR leukemia) | growth (SK-MEL-2 melanoma) | growth (EKVX NSCLC)
1 | CCOC(=O)c1cc2c(n1Cc1cc(OC)c(OC)c(OC)c1)-c1oncc1CCC2 | 4.59% (active) | 20.2% | 72.1% | 25.3% | 37% | 8.95% (active) | 25.5% | 27% | 41.1% | 32.1% | 38.3% | 85.2% | 33.8% | 43.7% | -22.9% (active) | 5.78% (active) | 7.85% (active) | 2.12% (active) |  | 
2 | OC(c1ccccc1)c1nnc(SCc2ccccc2)n1Cc1ccccc1 (centres undefined) | 103% | 76.3% | 79.7% | 87.5% | 87.6% | 96.7% | 69.1% | 98.7% |  | 89.7% | 67.7% | 103% | 86.9% | 97% | 90.1% | 75.4% | 99.9% | 42.5% | 84.3% | 102%
3 | Cc1ccc2c(n1)C(=O)C(Oc1ccc(Br)cc1)=CC2=O | 97.6% | 82.2% | 96.6% | 94.5% | 95% | 93.6% | 95.9% | 84.2% |  | 93.5% | 84.3% | 103% | 7.34% (active) | 97.5% |  | 62% | 87.9% | 92.1% | 91.7% | 104%
4 | COc1cc(C2C3=C(COC3=O)N(CCO)c3cc4c(cc32)OCCO4)cc(OC)c1O (centres undefined) | 3.06% (active) | -17.9% (active) | 26.8% | 19.7% | 27.2% | 12.9% | 33.5% | 33% |  | 39.8% | 60.3% | 47.4% | 37.2% | 39.8% | 25.5% | 15.5% | 29.7% | 23% | 76.5% | 41%
5 | COc1ccc(C2C3=C(COC3=O)N(CCO)c3cc4c(cc32)OCCO4)cc1 (centres undefined) | 50.7% | 60.4% | 81.2% | 87% | 72.9% | 60.8% | 72.4% | 77.4% |  | 95.4% | 101% | 91.6% | 96.5% | 80.8% | 93.7% | 89.3% | 81.9% | 31.6% | 95% | 121%
6 | COc1ccc(-c2nsc3c2NC(=O)CC3c2cccc(OC)c2)cc1 (centres undefined) | 8.58% (active) | -17.5% (active) | 70.3% | 37.8% | 23.8% | 31.6% | 41.5% | 50.3% |  | 66.9% | 46.3% | 61.9% | 55.1% | 32.9% | 27.4% | 14.2% | 32.2% | 24.3% | 34.1% | 
7 | COc1cc(C(=O)NN=C2c3ccccc3-c3ccccc32)cc(OC)c1OC | 5.22% (active) | 14.2% | 42.4% | 20.9% | 31% | 7.14% (active) | 44.2% | 28.7% |  | 41.6% | 46.5% | 55.5% | 46.4% | 24.6% | 6.68% (active) | 25.5% | 39.3% | 13.9% | 6.51% (active) | 
8 | O=C(/C=C/c1cccc(Cl)c1)OCc1ccc2cc1OCC#C/C=C\C#CCO2 | 89.3% | 80.9% | 93.9% | 102% | 96.2% | 106% | 89.2% | 88.4% |  | 95.7% | 80.2% | 122% | 99.4% | 101% | 76.7% | 84% | 73.2% | 63% | 113% | 115%
9 | O=C(Nc1ccc(N2CCNCC2)cc1)c1[nH]ncc1Nc1cc(C2CC2)ncn1 | 49.2% | 31.5% | 65.4% | 68.6% | 30.2% | 52.3% | 50% | 36.1% |  | 44.7% | 34.1% | 56.3% | 21.4% | 27.5% | 51.1% | 30% | 15.1% | 5.95% (active) | 64.5% | 69.8%
10 | COc1cc2nc(NC3CCC3)nc(NC3CCN(C(C)C)CC3)c2cc1OC | 14.5% | 46.8% | 91% | 21.5% | 58.9% | 14.5% | 83.5% | 42.9% |  | 92.2% | 80.6% | 46.8% | 57.2% | 92.2% | 75.9% | 46.5% | 45.5% | 2.34% (active) | 91.5% | 83.5%
11 | CC(C)c1ccc(S(=O)(=O)NC(=O)NC2CCCC2)cc1 | 108% | 101% | 100% | 101% | 99.9% | 101% | 94.7% | 97.7% |  | 97.1% | 95.4% | 101% | 103% | 96.7% | 102% | 98% | 94.6% | 95.6% | 110% | 98.1%
12 | O=C(CCN1C(=O)c2ccccc2C1=O)Nc1ccc(Cl)cc1 | 44.4% | 94.5% | 90.3% | 62.2% | 71.7% | 81% | 87.4% | 60.2% |  | 75.3% | 50.1% | 93.1% | 82.2% | 68.4% | 103% | 43.3% | 42% |  | 98.7% | 88.2%
13 | COc1c(B(O)O)cccc1-c1nc2ccc3n[nH]c(F)c3c2c2c1CCCC2 | 105% | -10.9% (active) | 78.8% | 71.4% | 74% | 88.7% | 77.7% | 54.7% |  | 62.6% | 41.5% | 35.7% | 65.9% | 0.82% (active) | 65.7% | 38.8% | 37.8% |  | 110% | 93%
14 | COc1cc(NC(=O)CCSc2nc3ccccc3c(=O)n2Cc2ccccc2)cc(OC)c1OC | 97.1% | 55.7% | 84.9% | 91.6% | 66.9% | 87.4% | 64.8% | 82% |  | 82.9% | 45.7% | 108% | 78.5% | 72.5% | 64.6% | 74.5% | 69.3% |  | 84.4% | 
15 | CCCCC(O)(c1ccc(Cl)cc1)C(CN1CCOCC1)c1ccc(Cl)cc1 (centres undefined) | 53.7% | 39.6% | 60.1% | 23.1% | 17.6% | 13.3% | 31.1% | 33.9% |  | 9.55% (active) | 16.1% | 52.9% | 33.2% | 26.5% | 36% | 22.3% | 6.34% (active) | 5.35% (active) | 50.1% | 
16 | Cn1cc(-c2ccc3ncc(-c4ccc(CC(=O)Nc5cc(C(C)(C)C)no5)cc4)nc3c2)cn1 | 51.6% | 43.7% | 62.6% | 40.8% | 49.7% | 28.7% | 42.6% | 45.7% |  | 26.8% | 2.84% (active) | 50.8% | 15.2% | 16.6% | 17.9% | 50.6% | 30.7% | 16% | 38.1% | 50%
17 | Nc1ccccc1-c1ccc(-c2ccc(Cl)cc2)c2c1[nH]c1ccccc12 | 67.4% | 83% | 81.8% | 70.6% | 14.1% | 86.9% | 60.3% | 72.5% |  | 66.5% | 26.1% | 84% | 75.2% | 50% | 72.4% | 37.4% | 25.8% | 53.6% | 79.6% | 70.6%
